“And” between values parts separate entries of the source, which are not always exact repeats. Equal entries are not always repeated. Hit rate of the full screen: of about 73,000 compounds, about 350 (0.48%) were called active. Roughly 17% stayed inconclusive and do not appear here. The call rests on the fitted dose curve; in most records, active means well fitted activation curve with a large enough effect in the main read-out, with a control signal flat (not every such curve was filed as active); inconclusive means small, poorly fitted or top-dose-only effect, or a change in a side signal; inactive means no such curve, though single readings can be large or run the other way; reference of the percent scale not stated here. Shown is part of a subset that was picked to be rich in actives.
Columns and labels:
[1] = qHTS Assay for Agonists of the Thyroid Stimulating Hormone Receptor; details: HEK293-CNG-TSHR cells, membrane potential dye, cAMP; measured here: parental cells max response;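 further: the control signal comes from parental cells without the receptor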
How it was run: (§1)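 HEK 293 cells stably expressing TSHR and a cAMP-gated CNG channel; parental CNG-only cells as counterscreen. Cells preloaded 60 min with membrane potential dye plus 100 uM RO 20-1724, then compound 30 min; fluorescence read at 590 nm.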

[2] = molecular target: Thyrotropin receptor (Homo sapiens) (UniProt P16473); experiment: as above; details: HEK293-CNG-TSHR cells (CNG channel as cAMP sensor), membrane potential dye, cAMP; series mostly up to 57.1 µM
How it was run: as §1
Potency means the concentration at half of the fitted maximal effect.

Sequence of Thyrotropin receptor (Homo sapiens) (P16473 whole entry, looked up): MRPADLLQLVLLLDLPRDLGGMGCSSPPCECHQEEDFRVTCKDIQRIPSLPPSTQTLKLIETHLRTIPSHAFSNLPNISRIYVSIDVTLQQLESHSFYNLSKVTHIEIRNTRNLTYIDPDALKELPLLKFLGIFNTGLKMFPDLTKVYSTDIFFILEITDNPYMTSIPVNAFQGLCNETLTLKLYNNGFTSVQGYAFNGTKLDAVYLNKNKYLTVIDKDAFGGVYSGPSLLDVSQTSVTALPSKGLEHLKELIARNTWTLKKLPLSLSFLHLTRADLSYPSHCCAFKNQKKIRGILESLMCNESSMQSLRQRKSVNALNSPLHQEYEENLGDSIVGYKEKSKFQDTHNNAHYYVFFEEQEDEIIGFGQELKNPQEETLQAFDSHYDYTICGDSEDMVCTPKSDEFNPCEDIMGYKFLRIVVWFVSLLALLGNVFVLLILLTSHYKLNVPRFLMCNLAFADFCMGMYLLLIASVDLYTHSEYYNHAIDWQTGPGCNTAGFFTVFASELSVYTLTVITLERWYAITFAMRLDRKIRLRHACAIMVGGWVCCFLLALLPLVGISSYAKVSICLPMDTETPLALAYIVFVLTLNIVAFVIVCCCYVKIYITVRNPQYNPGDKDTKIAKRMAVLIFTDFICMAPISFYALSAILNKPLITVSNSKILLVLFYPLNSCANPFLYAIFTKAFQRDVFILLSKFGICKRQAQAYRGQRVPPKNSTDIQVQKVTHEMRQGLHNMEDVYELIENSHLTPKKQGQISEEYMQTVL

| Structure (SMILES) | activation [1] | Potency [2] | activation [2] |
| --- | --- | --- | --- |
| C=CCOC(=O)C(C(C)=O)C(NC(=O)OC)c1ccccc1 (stereo unspecified) | 4.24% | – | -0.17% [at 11.4 µM] (inactive) |
| CC1CN(c2cc(=O)n(Cc3ccc(F)cc3)c(=O)[nH]2)CC(C)O1 (stereo unspecified) | 3.44% | inactive | – |
| COc1ncc2nc(-c3ccc(Cl)cc3)c(=O)n(C)c2n1 | 6.5% | inactive | – |
| COc1ccc(-c2nnn(Cc3nc(N)nc(N4CCCCC4)n3)n2)cc1 | 22% | 31.6 µM (active) | – |
| c1ccc2nc(C3=NCCN3)cnc2c1 | -2.21% | inactive | – |
| Cc1cccc(C(=O)O)c1 | 12.6% | inactive | – |
| O=C(CC1(O)C(=O)N(CN2CCOCC2)c2ccccc21)c1ccccc1 (stereo unspecified) | 1.28% | inactive | – |
| COc1ccccc1CN1CC2(CCN(S(=O)(=O)c3ccccc3)CC2)C1 | 7.71% | inactive | – |
| OC(COc1cccc(OCC(O)CN2CCCC2)c1)CN1CCCC1 (stereo unspecified) | -1.83% | – | -1.13% [at 11.4 µM] (inactive) |
| COc1ccc(-c2n[nH]c(C)c2-c2ccc(OC)c(OC)c2)c(O)c1 | 11.3% | 5.01 µM (active) | – |
| CN(C)C(=O)c1ccc(-c2cncnc2Nc2ccccc2)cc1 | -2.37% | inactive | – |
| CCCCCCN(C(=O)CCCCCN1C(=O)NC(c2ccc(C(F)(F)F)cc2)C(C(=O)OCc2ccccc2)=C1C)C(C(=O)NCCCC)c1ccc(OCC(=O)OC)c(C(=O)OC)c1 (stereo unspecified) | 18.9% | inactive | – |
| CC(C)(C)c1ccc(NC(=O)NCc2ccco2)cc1 | 3.69% | 3.98 µM (active) | – |
| CC(=O)OCC(=O)[C@@]1(O)CC[C@@H]2[C@H]3CCC4=CC(=O)C=C[C@]4(C)[C@]3(F)[C@@H](O)C[C@@]21C | -1.34% | inactive | – |
| CN1CCc2nc(-c3ccccc3)c(-c3ccccc3)cc2C1 | 0.173% | – | 2% [at 11.4 µM] (inactive) |
| CC(c1ccccc1)n1c(NCCCn2ccnc2)nc2c1c(=O)[nH]c(=O)n2C (stereo unspecified) | 2.43% | inactive | – |
| O=C(COC(=O)C12CC3CC(CC(C3)C1)C2)NCc1ccco1 | -8.57% | 0.794 µM (active) | – |
| O=C1OCCC=C1[C@@H](O)CCc1ccccc1 | -4.2% | – | 5.01% [at 11.4 µM] (inactive) |
| Cc1occc1C(=O)N1CCCc2ccccc21 | 23.6% | inactive | – |
| CC(C)CO/N=C1/C[C@@H](O)[C@@H](O)[C@@H]2[C@@H]3C(=O)N(C[C@@H]4CCCO4)C(=O)[C@H]3CC[C@@H]12 | 4.27% | – | -4.09% [at 11.4 µM] (inactive) |
| Cc1cccc(C(=O)O)c1[N+](=O)[O-] | 15% | inactive | – |

| Structure (SMILES) | activation [1] | Potency [2] | activation [2] |
| --- | --- | --- | --- |
| Nc1nonc1C(=O)NCCc1ccccc1 | -2.18% | inactive | – |
| BrC1C(Br)C(Br)C(Br)C(Br)C1Br (stereo unspecified) | 2.31% | inactive | – |
| COC(=O)[C@@H]1CC[C@H](C)[C@@H](c2ccc(C)cc2)N1C(=O)c1ccc(/C=N\O[C@@H](C)c2cn([C@H](CO)Cc3ccccc3)nn2)cc1 | 9.66% and 5.24% | – | 0.181% [at 11.4 µM] (inactive) and 4.03% [at 11.4 µM] (inactive) |
| COc1ccc(/C=C/NC(=O)Cc2ccc(OC)c(OC)c2)cc1 | 28.5% and 7.24% | – | 10.9% [at 11.4 µM] (inactive) and -1.69% [at 11.4 µM] (inactive) |
| C=C(C)COc1ccc(-c2n[nH]c(C)c2-c2ccccc2)c(O)c1 | 17.3% | inactive | – |
| COc1ccc(C[C@H](N)C(=O)N[C@@H]2[C@H](O)[C@H](n3cnc4c(N(C)C)ncnc43)O[C@@H]2CO)cc1 | -1.32% | inactive | – |
| O=c1c(-c2ccc(F)c(F)c2)nc2cncnc2n1-c1ccccc1 | 19.9% | inactive | – |
| CC(C)(C)c1ccc(C(=O)NCCC(=O)NCc2ccco2)cc1 | -0.34% | inactive | – |
| Nc1ccccc1N | -14.7% | inactive | – |
| CN1CCN(Cc2c(O)ccc3c2oc(=O)c2ccccc23)CC1 | 13.2% | inactive | – |
| O=C(COc1cccc(-n2cnnn2)c1)NCCC1=CCCCC1 | -0.416% | inactive | – |
| O=C1C(c2[nH]c3ccccc3c2O)=Nc2ccccc21 | -17.9% | inactive | – |
| C/C(CCN1CCc2nc(-c3ccccc3)c(-c3ccccc3)cc2C1)=N\O[C@@H](C)c1cn([C@@H]2COC[C@@H]2O)nn1 | 0.56% | – | 6.46% [at 11.4 µM] (inactive) |
| O=C(Cl)c1ccc([N+](=O)[O-])cc1 | -6.7% | inactive | – |
| N[C@H](C(=O)O)c1ccc(C(=O)O)c(O)c1 | -2.63% | inactive | – |
| CC(C)CN1CCc2nc(-c3ccccc3)c3c(c2C1)COC(C)C3 (stereo unspecified) | -2.08% | – | -2.84% [at 11.4 µM] (inactive) |
| Cc1ccc(C(=O)CS(C)(=O)=O)cc1 | 1.73% | inactive | – |
| Cc1ccc(C(=O)Nc2nnc(-c3ccncc3)s2)o1 | -13.3% | inactive | – |
| CN1CCN(Cc2nc3c(c(=O)n(C)c(=O)n3C)n2Cc2cccc3ccccc23)CC1 | 2.12% | inactive | – |
| c1ccc(-c2nnc3n2NC(c2ccc4c(c2)OCO4)S3)cc1 (stereo unspecified) | 27.8% | 25.1 µM (active) | – |
| CCCS(=O)(=O)N1CCCC(C(=O)NCc2ccco2)C1 (stereo unspecified) | 10.5% | inactive | – |

| Structure (SMILES) | activation [1] | Potency [2] | activation [2] |
| --- | --- | --- | --- |
| COc1ccc2c(c1)C=CC1(O2)N(CCO)c2ccccc2C1(C)C (stereo unspecified) | 16.4% | 15.8 µM (active) | – |
| COc1ccc(O)c(C=Nc2cc(C)on2)c1 | -5.94% | inactive | – |
| COc1ccc2oc(=O)c(C(=O)N3CCCc4ccccc43)cc2c1 | -9.12% | inactive | – |
| Cn1c(=O)n(C)c2cc(CNc3ccc(N4CCOCC4)c(C(=O)O)c3)ccc21 | 3.63% | inactive | – |
| O=C(O)[C@@H](O)Cc1ccccn1 | 4.67% | – | -3.52% [at 11.4 µM] (inactive) |
| CCC(C)n1[nH]c(=O)c2c(C)cc(C)nc21 (stereo unspecified) | 14.5% | inactive | – |
| CCCC(Cl)CCCC(Cl)CCC(Cl)CCC(Cl)CCC(Cl)CCCC(Cl)CCC (stereo unspecified) | 3.46% | inactive | – |
| COC(=O)c1ccc(/C=N\n2c(C)nnc2C)cc1 | 10.1% | inactive | – |
| Cn1c(=O)[nH]c(=O)c2c1nc(NCCCn1ccnc1)n2Cc1cccc(Br)c1 | 20.4% | 20 µM (active) | – |
| CC(C)(C)[Si](OCC[C@@H]1C[C@@]1(C)[C@@H](NP(=O)(c1ccccc1)c1ccccc1)c1ccccc1)(c1ccccc1)c1ccccc1 | 13.3% | inactive | – |
| C[C@H]1CC[C@H](C(=O)O)N[C@@H]1c1ccc(C#Cc2ccccc2)cc1 | 0.689% | – | 0.128% [at 11.4 µM] (inactive) |
| CC1CCCCN1CCCNC(=O)c1ccc(-n2c(=O)c(=O)[nH]c3ccccc32)cc1 (stereo unspecified) | -4.46% | inactive | – |
| Cc1ccc2nc(-c3ccccc3)cc(C(=O)O)c2c1 | -5.12% | inactive | – |
| COCc1cc(C)nc(Nc2cc(C)ccc2C)c1C#N | 18.4% | inactive | – |
| Oc1ccc(Cl)cc1/C=N/c1nc2ccccc2[nH]1 | 6.32% | – | 0.206% [at 11.4 µM] (inactive) |
| CO[C@@H]1COC(=O)C/C=C\[C@H](C)[C@@H](NS(=O)(=O)c2ccc(C)cc2)COC(=O)C/C=C\[C@@H]1C | 2.07% and 4.9% | – | -0.576% [at 11.4 µM] (inactive) and -0.527% [at 11.4 µM] (inactive) |
| CCc1cc(=O)oc2cc(C)cc(OC(C)C(=O)O)c12 (stereo unspecified) | 10.3% | inactive | – |
| c1ccc(COc2nsnc2N2CCOCC2)cc1 | 27.1% | 31.6 µM (active) | – |
| Cc1ccc2c(c1)sc1ncc(NC(=O)c3ccccc3)c(=O)n12 | 11.7% | inactive | – |
| O=C(CSc1nc2c(cnn2-c2ccc(F)cc2)c(=O)[nH]1)N1CCCCCC1 | 1.57% | inactive | – |
| CCC(C)(C)N=C(NC#N)Nc1cccnc1 | 0.273% | inactive | – |

| Structure (SMILES) | activation [1] | Potency [2] | activation [2] |
| --- | --- | --- | --- |
| O=C(Nc1ncccn1)c1cccs1 | 2.1% | inactive | – |
| COC(=O)[C@@]1(Cc2ccc(F)cc2)[C@H]2c3cc(C(=O)N4CCCC4)n(C[C@H](O)CO)c3C[C@H]2CN1C(=O)c1ccccc1 | 12.9% | inactive | – |
| Cn1cccc1C(=O)N1CCC[C@@]2(CCN(Cc3nccs3)C2)C1 | 1.41% | inactive | – |
| COc1ccc(C2SCCN2S(=O)(=O)c2ccccc2)cc1OC (stereo unspecified) | 15.1% | 31.6 µM (active) | – |
| c1ccc(Nc2n[nH]nc2-c2ccccc2)cc1 | -0.853% | inactive | – |
| Cc1cccc(NC(=O)CSC(N)=O)c1C | -24.7% | inactive | – |
| Cc1ccc(C(=O)N2CCN(C3CCCCC3)CC2)s1 | -11.9% | inactive | – |
| COc1cccc(N2CCN(C3CC(=O)N(c4ccc(Cl)cc4)C3=O)CC2)c1 (stereo unspecified) | -14.4% | – | -19.1% [at 11.4 µM] (inactive) |
| CCOC(=O)c1cccc(NC(=O)C2CCCN(S(=O)(=O)c3cnc[nH]3)C2)c1 (stereo unspecified) | 5.88% | inactive | – |
| CNC(=O)C1(C)C=CC2(CCCCC2)N1C(C)=O (stereo unspecified) | 9.38% | inactive | – |
| CC(C)N(C(=O)Cn1c(SCC(=O)N2CCN(c3ccccc3)CC2)nc2ccccc21)C(C)C | 11.2% | inactive | – |
| CC(=O)OCC1OC(C#CCCCc2ccccc2)C=CC1OC(C)=O (stereo unspecified) | -0.905% | – | 0.607% [at 11.4 µM] (inactive) |
| CCOc1ccc(-c2nnn(CC(=O)N3CCN(c4ccc(OC)cc4)CC3)n2)cc1OCC | -8.4% | inactive | – |
| c1ccc2c(Nc3ccncc3)nc(-c3ccc4c(c3)OCO4)nc2c1 | -4.18% | inactive | – |
| COC(=O)[C@@]1(Cc2ccc(F)cc2)[C@@H]2[C@@H](CC(=O)[C@H]2CC(=O)C(=O)N2CCCC2)CN1C(=O)c1ccccc1 | 18.8% | inactive | – |
| O=C(Cc1nn[nH]n1)NCCC1=CCCCC1 | 15.8% | inactive | – |
| COC(=O)CSC1=C(C#N)C(c2ccccc2OC)C(C(=O)OC)C(=O)N1 (stereo unspecified) | -3.31% | – | -3.47% [at 11.4 µM] (inactive) |
| COC(=O)C1(C)C=CC2(CCCCC2)N1C(C)=O (stereo unspecified) | 19.4% | inactive | – |
| Cc1c(S(=O)(=O)O)ccc(N=Nc2c(O)c(C(=O)O)cc3ccccc23)c1Cl | -23.8% | – | -9.34% [at 11.4 µM] (inactive) |
| CO[C@@H]1COC(=O)[C@H](Cc2ccccc2)NC(=O)C/C=C\[C@@H](C)[C@H](OC)COC(=O)[C@@H](C)NC(=O)C/C=C\[C@H]1C | 8.45% and -4.16% | – | -6.09% [at 11.4 µM] (inactive) and -4.32% [at 11.4 µM] (inactive) |
